According to the supplement of paper PMC9135407:
Several values for one entry are separate records, joined by “and”; a condition that tells them apart may be missing. Equal entries are not always repeated. Structures can show the parent of a compound that is named as a salt. The whole screen tested about 5,800 compounds, of which about 620 (11%) showed activity.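 How the source made its calls: active = score above a cut-off or among the top three wells of a plate; in these data no inactive exceeds 0.85.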 The sample as a whole holds a higher share of actives than the screen did.

Tested on: primary human hepatic stellate cells (donor 1)
Assay: scaled lipid accumulation score (0 = DMSO-like, 1 = nortriptyline-like); higher = stronger HSC inactivation (lipid re-accumulation), active = hit call of the paper
Settings: 48 h
[1] = library stock concentration: 2 mM
[2] = library stock concentration: 3.33 mM
[3] = library stock concentration: 80 uM
[4] = library stock concentration: 400 uM
[5] = library stock concentration: 10 mM
[6] = library stock concentration: 1 mM
[7] = library stock concentration: 100 uM

COc1ccc2c(c[n+](C)c3c4cc5c(cc4ccc23)OCO5)c1OC.Cl [Chelerythrine chloride]
scaled lipid accumulation score [1]: 1.1 (active)

COc1ccc2c(c[n+](C)c3c4cc5c(cc4ccc23)OCO5)c1OC [Chelerythrine Chloride]
scaled lipid accumulation score [2]: 0.656 (inactive)

COc1ccc2c(c[n+](C)c3c4cc5c(cc4ccc23)OCO5)c1OC [Chelerythrine chloride]
scaled lipid accumulation score [3]: ≤ -0.016 (inactive)
scaled lipid accumulation score [4]: ≤ -0.016 (inactive)
scaled lipid accumulation score [5]: 0.308 (inactive) and 0.167 (inactive)

COc1ccc2c(c1OC)CN1CCc3cc4c(cc3C1C2)OCO4 (stereo unspecified) [(d,l)-Tetrahydroberberine]
scaled lipid accumulation score: ≤ 0 (inactive)

CCCCC/C=C\C/C=C\C/C=C\C/C=C\CCC(C)C(=O)NCCF (stereo unspecified)
scaled lipid accumulation score [6]: 0.05 (inactive)

C/C=C1/C[N+]2(C)CCC34C(=C(C=O)[C@H]1C[C@@H]32)Nc1ccccc14 (stereo partly specified) [Fluorocurarine chloride]
scaled lipid accumulation score: ≤ 0 (inactive)

CC(C)C1CNC(C(=O)O)C1CC(=O)O (stereo unspecified) [Dihydrokainic acid]
scaled lipid accumulation score [5]: 0.08 (inactive)

CCCCC/C=C\C[C@@H](/C=C/C=C\C/C=C\CCCC(=O)O)OO
scaled lipid accumulation score [7]: ≤ -0.021 (inactive)

CN1C2CCC1CC(OC(=O)c1cc(Cl)cc(Cl)c1)C2 (stereo unspecified)
scaled lipid accumulation score [5]: 1.04 (active)

CN1[C@@H]2CC[C@H]1C[C@@H](OC(=O)c1cc(Cl)cc(Cl)c1)C2 [3-Tropanyl-3,5-dichlorobenzoate]
scaled lipid accumulation score [5]: 0.646 (inactive)

Cc1cc(C)cc(C(=O)OC2C[C@H]3CC[C@@H](C2)N3C)c1 (stereo partly specified) [Tropanyl-3,5-dimethylbenzoate]
scaled lipid accumulation score [5]: 0.57 (inactive)

C=C(C)[C@H]1O[C@H]2CC[C@@]3(C)[C@@](O)(CC[C@H]4[C@@H]5OC(C)(C)[C@H]6C[C@@H]7C(=C)Cc8c(Cl)cc9[nH]c(c5c9c8[C@@]76O)[C@@]43C)[C@@]23O[C@H]3[C@H]1O [Penitrem A]
scaled lipid accumulation score (library stock concentration: 7.9 mM): ≤ -0.021 (inactive)

O=c1[nH]c2ccccc2n1C1CCN(CCCC(c2ccc(F)cc2)c2ccc(F)cc2)CC1 [Pimozide] [listing 1 of 3 here]
scaled lipid accumulation score [5]: 1.21 (active)

O=c1[nH]c2ccccc2n1CCCN1CCC(n2c(=O)[nH]c3cc(Cl)ccc32)CC1 [Domperidone]
scaled lipid accumulation score: 0.362 (inactive)
scaled lipid accumulation score [2]: 0.062 (inactive)
scaled lipid accumulation score (library stock concentration: 4.7 mM): 0.135 (inactive) and 0.071 (inactive)

O=C(CCCN1CCC(n2c(=O)[nH]c3ccccc32)CC1)c1ccc(F)cc1 [Benperidol]
scaled lipid accumulation score: 0.202 (inactive)

O=c1[nH]c2ccccc2n1C1CCN(CCCC(c2ccc(F)cc2)c2ccc(F)cc2)CC1 [Pimozide] [listing 2 of 3 here]
scaled lipid accumulation score: 0.242 (inactive)
scaled lipid accumulation score [5]: 0.021 (inactive)

O=c1[nH]c2ccccc2n1C1CCN(Cc2ccc(-c3[nH]c4cc5ncnc5cc4nc3-c3ccccc3)cc2)CC1 [Sigma A6730]
scaled lipid accumulation score [3]: ≤ 0 (inactive)
scaled lipid accumulation score [4]: ≤ 0 (inactive)
scaled lipid accumulation score [1]: 0.055 (inactive)
scaled lipid accumulation score [5]: 0.683 (inactive)

O=c1[nH]c2ccccc2n1C1CCN(CCCC(c2ccc(F)cc2)c2ccc(F)cc2)CC1 [Pimozide] [listing 3 of 3 here]
scaled lipid accumulation score [5]: 1.15 (active)

c1cc(N2CCNCC2)c2cc[nH]c2c1 [4-(1-piperazinyl)-1H-Indole (hydrochloride)]
scaled lipid accumulation score [6]: ≤ 0 (inactive)

CNCCCCCCN(C)N(O)N=O
scaled lipid accumulation score [6]: 0.005 (inactive)

OC1CCCCC1N1CCC(c2ccccc2)CC1 (stereo unspecified)
scaled lipid accumulation score [5]: ≤ 0 (inactive)

OC1CCCCC1N1CCC(c2ccccc2)CC1 (stereo unspecified) [Vesamicol hydrochloride]
scaled lipid accumulation score (library stock concentration: 6.8 mM): ≤ 0 (inactive)
scaled lipid accumulation score [5]: ≤ -0.027 (inactive)

NC(=O)C[S@@+]([O-])C(c1ccccc1)c1ccccc1
scaled lipid accumulation score [5]: ≤ 0 (inactive)

CCCCC[C@@H](/C=C/C=C\C/C=C\C/C=C\CCCC(=O)O)OO
scaled lipid accumulation score [7]: ≤ -0.01 (inactive)

CCCCC/C=C\C/C=C\C/C=C\C/C=C\CCCC(=O)Nc1cccc(O)c1 [N-(3-hydroxyphenyl)-Arachidonoyl amide]
scaled lipid accumulation score [6]: 0.053 (inactive)

CCN(CC)CCOC(=O)C(O)(c1ccccc1)c1ccccc1
scaled lipid accumulation score [5]: ≤ 0 (inactive)

CCCCC/C=C\C/C=C\C/C=C\C/C=C\CCCC(=O)NCCF [Arachidonoyl-2'-Fluoroethylamide]
scaled lipid accumulation score [6]: ≤ 0 (inactive)

CCCN1CCc2cccc3c2[C@H]1Cc1ccc(O)c(O)c1-3 [R(-)-Propylnorapomorphine hydrochloride]
scaled lipid accumulation score [5]: ≤ -0.038 (inactive)

CCCCCCCCCC(=O)OC[C@H](COP(=O)([O-])OCC[N+](C)(C)C)OC(=O)CCCCCCCCC [1,2-Didecanoyl PC]
scaled lipid accumulation score [6]: ≤ 0 (inactive)

c1ccc2sc(C3(N4CCCCC4)CCCCC3)cc2c1 [BTCP maleate]
scaled lipid accumulation score [5]: 0.248 (inactive)

S=C=Nc1cccc(C2(N3CCCCC3)CCCCC2)c1 [Metaphit]
scaled lipid accumulation score [5]: 0.949 (active)

c1ccc2sc(C3(N4CCCCC4)CCCCC3)cc2c1 [BTCP hydrochloride]
scaled lipid accumulation score [5]: 0.74 (inactive)

COC(=O)[C@@H](N)CCCNC(=N)N[N+](=O)[O-] [L-NAME hydrochloride]
scaled lipid accumulation score [5]: ≤ 0 (inactive)

COC(=O)[C@@H](N)CCCNC(=N)N[N+](=O)[O-] [NG-Nitro-L-arginine methyl ester hydrochloride]
scaled lipid accumulation score [5]: 0.047 (inactive)

COC(=O)[C@@H](N)CCCNC(=N)N[N+](=O)[O-]
scaled lipid accumulation score (library stock concentration: 21.4 mM): ≤ -0.012 (inactive)

COC(=O)[C@@H](N)CCCNC(=N)N[N+](=O)[O-] [L-NAME (hydrochloride)]
scaled lipid accumulation score [6]: ≤ 0 (inactive)

c1cc2ccsc2c(N2CCNCC2)n1 [7-Piperazin-1-yl-thieno[2,3-c] Pyridine (hydrochloride)]
scaled lipid accumulation score [6]: ≤ 0 (inactive)

c1cc(N2CCNCC2)c2cnccc2c1 [8-piperazin-1-yl-Isoquinoline (hydrochloride)]
scaled lipid accumulation score [6]: 0.005 (inactive)

NC(N)=Nc1ccc2[nH]c3c(c2c1)C[C@@]1(O)[C@H]2Cc4ccc(O)c5c4[C@@]1(CCN2CC1CC1)[C@H]3O5 [GNTI dihydrochloride]
scaled lipid accumulation score [5]: ≤ -0.006 (inactive)

Oc1ccc2c3c1O[C@H]1[C@@H](O)CC[C@@]4(O)[C@@H](C2)N(CC2CCC2)CC[C@]314 [Nalbuphine hydrochloride]
scaled lipid accumulation score: ≤ 0 (inactive)
scaled lipid accumulation score (library stock concentration: 5.1 mM): 0.02 (inactive)
scaled lipid accumulation score [5]: ≤ 0 (inactive)

Oc1ccc2c3c1O[C@H]1[C@@H](O)CC[C@@]4(O)[C@@H](C2)N(CC2CCC2)CC[C@]314 [Nalbuphine]
scaled lipid accumulation score [5]: 0.075 (inactive)

NC(N)=Nc1ccc2[nH]c3c(c2c1)C[C@@]1(O)[C@H]2Cc4ccc(O)c5c4[C@@]1(CCN2CC1CC1)[C@H]3O5 [Guanidinyl-naltrindole di-trifluoroacetate]
scaled lipid accumulation score [5]: ≤ -0.07 (inactive)

CS(=O)(=O)O.Oc1ccc2c3c1O[C@H]1c4oc5ccccc5c4C[C@@]4(O)C(C2)N(CC2CC2)CC[C@]314 [Naltriben mesylate]
scaled lipid accumulation score [5]: 1.27 (active)

CS(=O)(=O)O.Oc1ccc2c3c1O[C@H]1c4oc5ccccc5c4C[C@@]4(O)C(C2)N(CC2CC2)CCC314 (stereo partly specified) [Naltriben methanesulfonate]
scaled lipid accumulation score [5]: 1.11 (active)

Oc1ccc2c3c1O[C@H]1c4oc5ccccc5c4C[C@@]4(O)[C@@H](C2)N(CC2CC2)CC[C@]314 [Naltriben mesylate]
scaled lipid accumulation score (library stock concentration: 4.8 mM): 0.403 (inactive)

Oc1ccc2c3c1O[C@H]1c4c(c5ccccc5n4Cc4ccccc4)C[C@@]4(O)C(C2)N(CC2CC2)CC[C@]314 [N-Benzylnaltrindole hydrochloride]
scaled lipid accumulation score [5]: 0.77 (inactive)

NNCc1ccccc1 [Benzylhydrazine hydrochloride]
scaled lipid accumulation score [5]: 0.294 (inactive)

C[C@@H]1NCCc2cc(O)c(O)cc21 [Salsolinol hydrobromide]
scaled lipid accumulation score: ≤ 0 (inactive)

C#CC(C)(O)CC (stereo unspecified)
scaled lipid accumulation score [5]: ≤ 0 (inactive)

Cc1nnc2n1-c1ccc(Cl)cc1C(c1ccccc1)=NC2 [Alprazolam]
scaled lipid accumulation score [5]: ≤ 0 (inactive)

Cc1ncc2n1-c1ccc(Cl)cc1C(c1ccccc1F)=NC2
scaled lipid accumulation score [5]: ≤ 0 (inactive)

CCCCC/C=C\C=C\[C@H](CCCCCCCC(=O)O)OO
scaled lipid accumulation score [7]: ≤ -0.021 (inactive)

C=C1[C@@H](O)[C@@H]2O[C@]3(CC[C@H](/C=C/[C@@H](C)[C@@H]4CC(C)=C[C@@]5(O[C@H](C[C@@](C)(O)C(=O)O)CC[C@H]5O)O4)O3)CC[C@H]2O[C@@H]1[C@@H](O)C[C@H](C)[C@H]1O[C@@]2(CCCCO2)CC[C@H]1C [Okadaic acid]
scaled lipid accumulation score (library stock concentration: 600 uM): 0.393 (inactive)

COC1=CC(=O)O[C@@H](/C=C/c2ccccc2)C1 [Kawain]
scaled lipid accumulation score: 0.119 (inactive)

COC1=CC(=O)O[C@@H](/C=C/c2ccccc2)C1 (racemic) [Kavain (+/-)]
scaled lipid accumulation score (library stock concentration: 21.7 mM): 0.117 (inactive)
